Key:
Assay in all cases: PBM binding z-score (relative to random genomic background probes); higher = stronger binding; sequences stand for … in GC…GCGATTGACAGCGTAGAATGAAGG
[1] = tested on: FXR:RXRa (NR concentration 270 nM, RXRa partner concentration 90 nM)
In short: (§1)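 Scanned fluorescence from custom Agilent 4×180K protein-binding microarrays was regression-normalized. Binding z-scores use random background probes as reference. Ligand-free nuclear receptor dimers were incubated on the arrays for 1 h and detected with antibodies against each partner (one per run).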

[2] = tested on: LXRa:RXRa (NR concentration 270 nM, RXRa partner concentration 90 nM)
In short: as §1

[3] = tested on: LXRa homodimer (NR concentration 270 nM)
In short: as §1

[4] = tested on: LXRb:RXRa (NR concentration 270 nM, RXRa partner concentration 90 nM)
In short: as §1

[5] = tested on: LXRb homodimer (NR concentration 270 nM)
In short: as §1

[6] = tested on: PPARa:RXRa (NR concentration 270 nM, RXRa partner concentration 90 nM)
In short: as §1

[7] = tested on: PPARg:RXRa (NR concentration 180 nM, RXRa partner concentration 90 nM)
In short: as §1

[8] = tested on: PPARg:RXRa 270nM:90nM, anti-RXR (NR concentration 270 nM, RXRa partner concentration 90 nM)
In short: as §1

[9] = tested on: PPARg:RXRa 30nM:10nM, anti-RXR (NR concentration 30 nM, RXRa partner concentration 10 nM)
In short: as §1

[10] = tested on: PPARg:RXRa 90nM:30nM, anti-RXR (NR concentration 90 nM, RXRa partner concentration 30 nM)
In short: as §1

[11] = tested on: PPARg:RXRa DBDmut IVT, anti-RXR (DBD mutation: RXRa K156A/R161A, NR concentration 270 nM, RXRa partner concentration 90 nM)
In short: as §1

[12] = tested on: PPARg:RXRa IVT, anti-PPARg (NR concentration 270 nM, RXRa partner concentration 90 nM)
In short: as §1

[13] = tested on: PPARg DBDmut:RXRa IVT, anti-PPARg (DBD mutation: PPARg1 K132A/R137A, NR concentration 270 nM, RXRa partner concentration 90 nM)
In short: as §1

[14] = tested on: PPARg DBDmut IVT, anti-PPARg (DBD mutation: PPARg1 K132A/R137A, NR concentration 270 nM)
In short: as §1

[15] = tested on: PPARg homodimer (NR concentration 180 nM)
In short: as §1

[16] = tested on: PXR:RXRa (NR concentration 270 nM, RXRa partner concentration 90 nM)
In short: as §1

[17] = tested on: PXR homodimer (NR concentration 270 nM)
In short: as §1

[18] = tested on: RARa:RXR (NR concentration 270 nM, RXRa partner concentration 90 nM)
In short: as §1

[19] = tested on: RARa homodimer (NR concentration 270 nM)
In short: as §1

[20] = tested on: RARb:RXRa (NR concentration 270 nM, RXRa partner concentration 90 nM)
In short: as §1

Row | Sequence | PBM binding z-score [1] | PBM binding z-score [2] | PBM binding z-score [3] | PBM binding z-score [4] | PBM binding z-score [5] | PBM binding z-score [6] | PBM binding z-score [7] | PBM binding z-score [8] | PBM binding z-score [9] | PBM binding z-score [10] | PBM binding z-score [11] | PBM binding z-score [12] | PBM binding z-score [13] | PBM binding z-score [14] | PBM binding z-score [15] | PBM binding z-score [16] | PBM binding z-score [17] | PBM binding z-score [18] | PBM binding z-score [19] | PBM binding z-score [20]
1 | GGTGCTAGGTCAACTGATGGTCAGCTAAAGCTCG | 4.46 | 3.2 | 0.481 | 2.17 | 0.109 | 3.84 | 3.55 | 3.81 | 0.998 | 2.53 | 4.51 | 4.91 | -0.202 | -0.913 | 3.45 | 1.84 | 0.142 | 3.25 | 0.466 | 4.43
2 | ATATGTAGGTTAGCTGGGGTCATTCAGACTAGGC | 4.38 | 5.95 | 3.02 | 4.75 | 0.992 | 5.13 | 5.66 | 5.12 | 2.67 | 4.46 | 6.68 | 6.23 | 2.15 | 1.68 | 2.64 | 6.34 | 4.08 | 5.73 | 1.52 | 2.96
3 | CCTCGGAGGACAGACGGTCAGAGCTGTCCGCTTT | -0.245 | -0.454 | -0.415 | -1.1 | -0.8 | -0.791 | -0.705 | -1.01 | -1.36 | -0.797 | -0.634 | -0.745 | -1.14 | -1.66 | -0.576 | -0.726 | -0.42 | -0.842 | -0.616 | 1.23
4 | CTACCAAGGTGAACAAGGTCGTTGAGTACTATTC | 1.64 | 1.36 | 0.0569 | 1.83 | -0.22 | 2.53 | 1.04 | 1.24 | 0.0413 | 0.542 | 2.21 | 2.45 | -0.822 | -0.624 | 0.759 | 3.07 | 6.86 | 2.48 | 0.402 | 2.24
5 | CCTTACGGGTCACGAGGTTATACCACGACGAGCG | 6.99 | 4.85 | 0.42 | 4.37 | -0.0941 | 6.07 | 6.94 | 6.43 | 3.65 | 5.65 | 4.05 | 5.31 | 1.4 | 2.59 | 3.29 | 4.71 | 0.172 | 6.09 | 0.951 | 4.45
6 | TCTAGCAGGCCAGAGGTTCACTCAAGAGGTACGG | -0.592 | -0.361 | -0.519 | -0.224 | -1.44 | 0.888 | 1.43 | 2.96 | 2.15 | 2.98 | 0.614 | -0.232 | -1.08 | -0.88 | -0.59 | 0.274 | -0.691 | 0.324 | -0.904 | 0.468
